From PubChem BioAssay (EPA / NIEHS)
Inconclusive results are not listed. The source made the active and inactive calls. How the source made its calls: active means hit-call score of the fitted dose curve at least 0.9, where 1 is the maximum; inconclusive means response in the unintended direction; inactive means score below 0.9.

target: human Neonicotinoid receptor (NNR), CHRNA2 (gene 1135) (UniProt Q15822); experiment: NVS_LGIC_hNNR_NBungSens: NovaScreen (NVS) Ligand-Gated Ion Channel Assay for human Neonicotinoid receptor (NNR) (AID 2283313)
Description: NVS_LGIC_hNNR_NBungSens is a biochemical, single-readout assay that uses extracted gene-proteins from Human neuroblastoma membrane cells in a tissue-based cell-free assay. Measurements were taken 2 hours after chemical dosing in a 48-well plate.NVS_LGIC_hNNR_NBungSens is one of one assay component(s) measured or calculated from the NVS_LGIC_hNNR_NBungSens assay. It is designed to make measurements of radioligand binding, a form of binding reporter, as detected with scintillation counting signals by Filter-based radiodetection technology.Data from the assay component NVS_LGIC_hNNR_NBungSens was analyzed into 1 assay endpoint. This assay endpoint, NVS_LGIC_hNNR_NBungSens, was analyzed in the positive analysis fitting direction relative to DMSO as the negative control and baseline of activity. Using a type of binding reporter, loss-of-signal activity can be used to understand changes in the binding as they relate to the gene CHRNA2. Furthermore, this assay endpoint can be referred to as a primary readout, because the performed assay has only produced 1 assay endpoint. To generalize the intended target to other relatable targets, this assay endpoint is annotated to the ion channel intended target family, where the subfamily is ligand-gated ion channel.
Binding assays used specific radioligands (tritiated, iodinated) with non-radioactive competitive displacement ligands in agonist or antagonist protocols (as indicated) and various reference compounds and inhibitors to titrate specific binding to receptors and transporters. Most enzyme assays (CYPs, kinases, phosphatases, proteases, HDACs) used recombinant protein and specific substrates (fluorescence mostly, some colorimetric and radioactive) and inhibitors, followed by a biochemical separation of substrate and product. All assays for the biochemical HTS were initially run in duplicate at a single concentration (10 uM for CYP450 assays and 25 uM for all others). Assay-chemical combinations meeting a pre-defined threshold (e.g., 30% inhibition and other criteria defined below) were then run in singleton concentration-response format with maximum concentration of 20 uM for CYPs and 50 uM for all others. Each assay was run with positive and negative controls, and concurrent controls on every plate. The follow-up (secondary) screen tested active chemical-pairs in concentration series, as well as a few additional assays not tested in the primary screen, some selected negative inactives, and several cases re-run in the concentration series for confirmatory purposes.

human Neonicotinoid receptor (NNR), CHRNA2 (gene 1135), sequence (Q15822 whole entry, looked up): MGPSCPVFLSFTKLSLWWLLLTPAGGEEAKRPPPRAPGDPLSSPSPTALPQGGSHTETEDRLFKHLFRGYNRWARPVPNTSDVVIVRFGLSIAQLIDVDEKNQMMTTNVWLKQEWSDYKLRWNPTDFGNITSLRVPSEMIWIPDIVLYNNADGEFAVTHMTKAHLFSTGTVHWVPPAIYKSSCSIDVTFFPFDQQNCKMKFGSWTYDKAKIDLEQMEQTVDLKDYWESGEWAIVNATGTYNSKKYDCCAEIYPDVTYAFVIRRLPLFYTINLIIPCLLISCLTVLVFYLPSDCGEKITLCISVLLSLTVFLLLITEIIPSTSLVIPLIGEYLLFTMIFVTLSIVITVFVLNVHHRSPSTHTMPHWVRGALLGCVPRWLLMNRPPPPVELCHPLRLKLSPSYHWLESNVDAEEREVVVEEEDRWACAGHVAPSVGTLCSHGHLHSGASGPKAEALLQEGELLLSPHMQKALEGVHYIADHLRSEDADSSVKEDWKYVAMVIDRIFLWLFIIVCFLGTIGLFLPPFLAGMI

SMILES	outcome	AC50
S=C(S)NCCNC(=S)S.[Mn+2].[S-]C([S-])=NCCN=C([S-])[S-].[Zn+2]	inactive	–
Clc1cc(Cl)c2c(c1)N=C1CCCCCN1C2	–	1.98 µM (active)
COc1ccc(OC(F)(F)F)cc1CN[C@H]1CCCN[C@H]1c1ccccc1	–	25 µM (active)
S=C([S-])NCCNC(=S)[S-].[Mn+2]	inactive	–
CCCOC(=O)NCCCN(C)C	–	7.3 µM (active)
Cn1cnc2c1c(=O)[nH]c(=O)n2C	–	15.4 µM (active)
NC(=O)N(O)[C@@H]1C=C[C@H](Oc2cccc(Oc3ccc(F)cc3)c2)C1	–	41.2 µM (active)
CCCCCCCCCCCC[N+](C)(C)C	–	13.3 µM (active)
COc1cc(S(=O)(=O)O)c(C)cc1N=Nc1c(O)ccc2cc(S(=O)(=O)O)ccc12	–	16.7 µM (active)
CN(C)CCCN1c2ccccc2Sc2ccc(Cl)cc21	–	35.7 µM (active)
Cc1[nH]cnc1C[C@H]1CCc2c(C)c3ccccc3n2C1=O	inactive	–
CCCCCCCC(=O)O	–	37.4 µM (active)
CNS(=O)(=O)c1cc(C(=O)N2CCC(CCN3C4CCC3CC(n3c(C)nc5ccccc53)C4)(c3cccc(F)c3)CC2)c(Cl)cc1F (stereo unspecified)	inactive	–
O=c1[nH]c2ccc(S(=O)CCN3CCC(Cc4ccc(F)cc4)CC3)cc2o1 (stereo unspecified)	–	5.31 µM (active)
COc1cccc(-c2ccc(/C=C\CN3CCCCCC3)cc2Cl)c1	–	22.6 µM (active)
NCCOCCOCCN	inactive	–
COc1cc(C(=O)NC2CCN(C)CC2)ccc1Nc1ncc2c(n1)N(C1CCCC1)CC(F)(F)C(=O)N2C	inactive	–
CN1CCC[C@H]1c1cccnc1	–	1.3 µM (active)
CCN(CC)CCNc1ccc(CNC=O)c2sc3ccc(OC)cc3c(=O)c12	inactive	–
Cc1cc(SC2=C(O)C[C@@](CCc3ccc(N)cc3)(C(C)C)OC2=O)c(C(C)(C)C)cc1CO	–	13.1 µM (active)
O=C(c1ccc(OCCN2CCCCC2)cc1)c1c(-c2ccc(O)cc2)sc2cc(O)ccc12	–	16.7 µM (active)
